# In ChEMBL document CHEMBL2218924, “A broad activity screen in support of a chemogenomic map for kinase signalling research and drug discovery” (Biochem J, 2013):
# Assays:
# [1] = molecular target: T1, Serine/threonine-protein kinase TBK1 (Homo sapiens) (UniProt Q9UHD2); conditions: at 1 µM
# T1 sequence (whole entry): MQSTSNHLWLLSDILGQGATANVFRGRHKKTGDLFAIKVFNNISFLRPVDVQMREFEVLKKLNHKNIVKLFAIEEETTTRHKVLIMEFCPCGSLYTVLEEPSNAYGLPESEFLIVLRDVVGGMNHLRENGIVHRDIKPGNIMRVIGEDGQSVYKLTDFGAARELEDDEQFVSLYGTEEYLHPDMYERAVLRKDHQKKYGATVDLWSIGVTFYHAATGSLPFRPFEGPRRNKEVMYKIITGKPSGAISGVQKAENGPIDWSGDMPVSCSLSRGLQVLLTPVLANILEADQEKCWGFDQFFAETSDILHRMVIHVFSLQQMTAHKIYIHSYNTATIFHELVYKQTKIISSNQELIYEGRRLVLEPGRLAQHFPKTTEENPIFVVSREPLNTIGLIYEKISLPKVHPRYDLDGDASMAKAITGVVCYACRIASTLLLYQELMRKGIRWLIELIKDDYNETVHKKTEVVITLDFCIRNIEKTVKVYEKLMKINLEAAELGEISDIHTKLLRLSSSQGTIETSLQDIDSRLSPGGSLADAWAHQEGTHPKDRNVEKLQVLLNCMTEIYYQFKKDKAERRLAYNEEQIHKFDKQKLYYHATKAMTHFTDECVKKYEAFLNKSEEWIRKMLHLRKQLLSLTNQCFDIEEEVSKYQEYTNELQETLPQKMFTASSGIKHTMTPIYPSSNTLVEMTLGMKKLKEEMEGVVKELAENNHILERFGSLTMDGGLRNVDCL
# [2] = molecular target: T1, Serine/threonine-protein kinase TBK1 (Homo sapiens); conditions: at 10 µM
# [3] = molecular target: T2, TGF-beta receptor type-1 (Homo sapiens) (UniProt P36897); conditions: at 1 µM
# T2 sequence (whole entry): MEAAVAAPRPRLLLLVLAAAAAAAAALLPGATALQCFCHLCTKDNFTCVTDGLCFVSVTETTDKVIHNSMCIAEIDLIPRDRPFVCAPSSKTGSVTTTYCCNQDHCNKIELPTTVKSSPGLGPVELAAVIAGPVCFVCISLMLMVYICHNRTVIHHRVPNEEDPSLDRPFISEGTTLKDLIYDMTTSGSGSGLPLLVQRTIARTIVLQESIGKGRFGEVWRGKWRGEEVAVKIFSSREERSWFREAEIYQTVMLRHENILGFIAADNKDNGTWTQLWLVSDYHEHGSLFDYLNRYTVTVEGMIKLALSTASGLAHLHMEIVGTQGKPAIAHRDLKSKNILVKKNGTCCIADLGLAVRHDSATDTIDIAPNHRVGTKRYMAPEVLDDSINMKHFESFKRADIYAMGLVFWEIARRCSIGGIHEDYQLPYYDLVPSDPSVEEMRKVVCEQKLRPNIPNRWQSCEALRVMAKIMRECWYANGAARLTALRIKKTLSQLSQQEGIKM
# [4] = molecular target: T2, TGF-beta receptor type-1 (Homo sapiens); conditions: at 10 µM
# [5] = molecular target: Insulin-like growth factor 1 receptor (Homo sapiens) (UniProt P08069); conditions: at 1 µM
# [6] = molecular target: Insulin-like growth factor 1 receptor (Homo sapiens) (UniProt P08069); conditions: at 10 µM
# [7] = molecular target: T3, Inhibitor of nuclear factor kappa-B kinase subunit alpha (Homo sapiens) (UniProt O15111); conditions: at 1 µM
# T3 sequence (whole entry): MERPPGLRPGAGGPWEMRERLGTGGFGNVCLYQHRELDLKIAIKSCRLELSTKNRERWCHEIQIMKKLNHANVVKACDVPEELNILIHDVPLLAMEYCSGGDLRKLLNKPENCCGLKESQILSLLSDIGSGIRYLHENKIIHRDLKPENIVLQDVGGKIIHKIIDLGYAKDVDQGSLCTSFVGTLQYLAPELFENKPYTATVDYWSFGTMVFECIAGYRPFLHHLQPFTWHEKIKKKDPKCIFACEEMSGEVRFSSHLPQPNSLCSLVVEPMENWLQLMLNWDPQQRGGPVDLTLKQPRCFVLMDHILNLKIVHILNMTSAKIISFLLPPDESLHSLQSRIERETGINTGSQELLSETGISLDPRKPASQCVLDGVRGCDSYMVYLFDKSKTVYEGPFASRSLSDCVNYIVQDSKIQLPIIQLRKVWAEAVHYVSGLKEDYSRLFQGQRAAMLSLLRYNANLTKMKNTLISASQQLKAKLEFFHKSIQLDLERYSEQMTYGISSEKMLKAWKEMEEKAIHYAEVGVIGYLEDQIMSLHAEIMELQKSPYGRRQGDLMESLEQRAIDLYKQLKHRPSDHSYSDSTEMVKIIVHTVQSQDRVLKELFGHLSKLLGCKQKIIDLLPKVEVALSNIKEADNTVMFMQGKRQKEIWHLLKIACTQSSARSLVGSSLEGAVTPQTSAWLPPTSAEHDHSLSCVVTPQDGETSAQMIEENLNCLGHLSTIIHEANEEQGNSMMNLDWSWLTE
# [8] = molecular target: T3, Inhibitor of nuclear factor kappa-B kinase subunit alpha (Homo sapiens); conditions: at 10 µM
# [9] = molecular target: T4, Inhibitor of nuclear factor kappa-B kinase subunit beta (Homo sapiens) (UniProt O14920); conditions: at 1 µM
# T4 sequence (whole entry): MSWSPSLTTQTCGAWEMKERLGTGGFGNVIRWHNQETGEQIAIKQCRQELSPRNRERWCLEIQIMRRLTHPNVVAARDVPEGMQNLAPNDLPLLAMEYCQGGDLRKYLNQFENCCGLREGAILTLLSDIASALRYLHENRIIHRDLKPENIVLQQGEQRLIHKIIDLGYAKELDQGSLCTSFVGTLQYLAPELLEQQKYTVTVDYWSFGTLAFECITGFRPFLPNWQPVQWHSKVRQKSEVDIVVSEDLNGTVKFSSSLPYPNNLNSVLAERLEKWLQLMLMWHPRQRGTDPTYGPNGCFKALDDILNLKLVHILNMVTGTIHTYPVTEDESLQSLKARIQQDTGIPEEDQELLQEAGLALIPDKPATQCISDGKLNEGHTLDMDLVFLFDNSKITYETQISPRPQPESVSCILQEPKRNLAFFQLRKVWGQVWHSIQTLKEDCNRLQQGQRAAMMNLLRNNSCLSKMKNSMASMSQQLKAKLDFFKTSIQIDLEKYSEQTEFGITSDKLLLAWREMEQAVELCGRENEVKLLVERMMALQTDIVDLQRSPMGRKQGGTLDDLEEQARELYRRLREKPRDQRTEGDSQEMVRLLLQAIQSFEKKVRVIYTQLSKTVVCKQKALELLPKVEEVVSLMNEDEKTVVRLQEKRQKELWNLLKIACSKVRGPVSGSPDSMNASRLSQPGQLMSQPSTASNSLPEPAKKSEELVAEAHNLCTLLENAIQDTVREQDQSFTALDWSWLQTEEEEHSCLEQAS
# [10] = molecular target: T4, Inhibitor of nuclear factor kappa-B kinase subunit beta (Homo sapiens); conditions: at 10 µM
# Insulin-like growth factor 1 receptor (Homo sapiens), sequence (P08069 31-736 limits assumed): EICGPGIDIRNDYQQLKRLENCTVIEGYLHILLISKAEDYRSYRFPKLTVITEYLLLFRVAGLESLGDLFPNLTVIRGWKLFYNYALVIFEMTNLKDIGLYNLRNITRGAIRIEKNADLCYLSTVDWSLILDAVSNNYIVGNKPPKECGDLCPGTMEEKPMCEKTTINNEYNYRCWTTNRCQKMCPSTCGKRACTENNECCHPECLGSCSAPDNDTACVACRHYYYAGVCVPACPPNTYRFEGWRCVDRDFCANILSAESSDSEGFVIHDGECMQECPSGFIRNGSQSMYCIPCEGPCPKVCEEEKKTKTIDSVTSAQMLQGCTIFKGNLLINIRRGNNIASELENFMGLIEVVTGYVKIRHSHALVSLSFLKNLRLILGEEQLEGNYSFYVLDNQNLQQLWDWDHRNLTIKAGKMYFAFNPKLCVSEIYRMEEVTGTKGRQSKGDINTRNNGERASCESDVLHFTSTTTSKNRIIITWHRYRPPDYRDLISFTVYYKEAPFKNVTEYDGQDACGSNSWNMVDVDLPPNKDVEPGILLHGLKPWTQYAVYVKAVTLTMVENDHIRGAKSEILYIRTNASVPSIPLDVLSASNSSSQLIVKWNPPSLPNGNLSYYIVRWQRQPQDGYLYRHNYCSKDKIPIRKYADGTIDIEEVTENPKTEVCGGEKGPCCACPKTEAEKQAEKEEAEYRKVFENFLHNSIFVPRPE
# Insulin-like growth factor 1 receptor (Homo sapiens), sequence (P08069 741-1367 limits assumed): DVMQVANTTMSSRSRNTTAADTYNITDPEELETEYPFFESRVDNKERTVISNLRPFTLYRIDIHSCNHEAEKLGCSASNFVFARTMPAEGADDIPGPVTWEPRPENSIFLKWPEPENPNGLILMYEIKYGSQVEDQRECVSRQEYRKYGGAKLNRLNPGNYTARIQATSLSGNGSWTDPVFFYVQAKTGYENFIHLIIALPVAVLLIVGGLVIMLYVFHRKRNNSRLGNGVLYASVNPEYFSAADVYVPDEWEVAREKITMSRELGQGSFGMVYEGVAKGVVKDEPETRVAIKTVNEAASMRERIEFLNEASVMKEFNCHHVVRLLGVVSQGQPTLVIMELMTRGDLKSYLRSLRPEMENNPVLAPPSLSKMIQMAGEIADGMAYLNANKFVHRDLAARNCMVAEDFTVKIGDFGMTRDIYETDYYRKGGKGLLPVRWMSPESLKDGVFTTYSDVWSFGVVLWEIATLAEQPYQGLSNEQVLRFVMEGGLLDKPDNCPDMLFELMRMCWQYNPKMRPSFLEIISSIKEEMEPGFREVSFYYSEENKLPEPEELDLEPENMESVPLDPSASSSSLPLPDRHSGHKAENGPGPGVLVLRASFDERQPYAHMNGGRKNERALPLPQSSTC
smiles,measurement,setting,value
Cc1cc2ncc(-c3ccccc3)nc2cc1C,residual activity,[1],86%
same,residual activity,[2],73%
same,residual activity,[3],100%
same,residual activity,[4],91%
same,residual activity,[5],99%
same,residual activity,[6],101%
same,residual activity,[7],105%
same,residual activity,[8],109%
same,residual activity,[9],101%
same,residual activity,[10],99%
